# Several values for one entry are separate records, joined by “and”; a condition that tells them apart may be missing. Equal values may be shown once. Records with an inconclusive call do not appear. Some compounds were tested as several samples or in several runs, with calls that do not always agree. Activity calls are given as the source filed them. Calls come from the whole dose curve; as a rule, active = well fitted activation curve with a large enough effect in the repeat runs; inconclusive = weak or mixed curves; inactive = no such curve, though single readings can be large or run the other way. Starred links: 1 amine or outer side, 2 acyl side, 3 side chain; linkers in the order of their positions; H or OH if unused. Positions of bridges follow the written chain, without caps; N, C: chain ends. Non-standard residues stand in square brackets, D forms with d. Residues, ends and D or L forms follow the SMILES beside them. Chains are numbered I, II in the order given. Actinocin(9to1) = Cc1c2oc3c(C)ccc(C(=O)[*:1])c3nc-2c(C(=O)[*:2])c(N)c1=O; NMeV = CN[C@H](C(=O)O)C(C)C; Sar = CNCC(=O)O
# Molecular target: Nuclear receptor subfamily 1 group I member 3 (Homo sapiens) (UniProt Q14994)
# Assay: qHTS assay to identify small molecule agonists of the constitutive androstane receptor (CAR) signaling pathway (AID 1224839); note: nearly all actives have a fitted effect of over 15% in size;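 for activation: HepG2 cells stably carrying human CAR and a CYP2B6 luciferase reporter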
# Conditions: HepG2 hCAR CYP2B6-luciferase, agonist mode, 24 h; series mostly up to 92.4 µM; activation: at the top concentration
# Description: National Center for Advancing Translational Sciences [NCATS] NIH Chemical Genomics Center [NCGC] U.S. Environmental Protection Agency [EPA] National Institutes of Environmental Health Sciences [NIEHS] National Toxicology Program [NTP] Assay overview: The constitutive androstane receptor (CAR) is a nuclear receptor which regulates multiple drug metabolizing enzymes (DMEs) and transporters. Activating CAR will generally increase the transcription and subsequent translation of CYP2B6 and CYP3A4. These two DMEs represent about 50% of the drug metabolizing potential in the body. […] Recently, there have also been studies performed indicating CARs role in energy metabolism and cancer therapy. Therefore, inducing CARs activity could have a potential effect on diabetes and cancer. Identifying environmental toxins and compounds which modulate CAR, through the use of the Tox21 10K compound collection, will be an important step in determining the toxicity and potential therapeutic effects these factors will have on the human body.
# Assay Protocol Summary: A double-stable (hCAR and CYP2B6-2.2kb) transfected cell line, derived from human hepatoma (HepG2) cells, was utilized for the duration of the quantitative high-throughput screens. The HepG2-CYP2B6-hCAR cells suspended in DMEM culture medium supplemented with 10% FBS, 5 ug/mL blasticidin, 0.5 mg/mL geneticin, 100 U/mL penicillin and 100 ug/mL streptomycin were dispensed at 2500 cells/4 uL/well in 1536-well white solid bottom plates using a Multidrop Combi. After the assay plates were incubated at 37 C/5% CO2 for 4 hrs, 23 nL of compounds at 15 concentrations (from 5-48 columns) or positive control (from 1 to 4 columns) were transferred to the assay plates using a Pintool station. One uL of PK11195, was added using a Flying Reagent Dispenser to generate a final concentration of 0.75 uM PK11195 inside each well. After a 24 hr incubation period at 37 C/5% CO2, four uL of ONE-Glo reagent was added into the assay plates using a Flying Reagent Dispenser. After a 30 min incubation period at room temperature, the luminescence intensity in the assay plates was measured using a ViewLux plate reader.
# % is set by controls: 0 for no effect and ±100 for the full control effect; potency is the fitted concentration of half-maximal effect.
# Chain of Nuclear receptor subfamily 1 group I member 3 (Homo sapiens) (Q14994 whole entry, looked up): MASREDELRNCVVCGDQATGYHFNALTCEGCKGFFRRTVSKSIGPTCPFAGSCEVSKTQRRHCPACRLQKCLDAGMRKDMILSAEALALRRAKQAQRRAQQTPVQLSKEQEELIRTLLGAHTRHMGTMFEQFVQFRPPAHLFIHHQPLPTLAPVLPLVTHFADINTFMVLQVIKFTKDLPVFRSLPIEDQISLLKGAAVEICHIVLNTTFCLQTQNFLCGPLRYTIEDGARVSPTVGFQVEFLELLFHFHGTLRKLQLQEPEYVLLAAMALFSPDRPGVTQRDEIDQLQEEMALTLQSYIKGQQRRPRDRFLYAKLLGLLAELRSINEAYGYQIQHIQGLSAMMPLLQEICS
Compound,activation,Potency
Cc1cc(C2(c3cc(C)c(O)cc3C)OS(=O)(=O)c3ccccc32)c(C)cc1O,-0.0297% (inactive),
O=C(Oc1ccccc1)c1ccccc1O,,inactive
BrC1CCC(Br)C(Br)CCC(Br)C(Br)CCC1Br (stereo not given),,inactive
O=C(O)Cn1cnnn1,0.0022% [at 42.5 µM] (inactive),
COc1ccc(Cc2cnc(N)nc2N)cc1OC,-1.65% [at 42.5 µM] (inactive),
CC(C)CCOC(=O)c1ccc(N(C)C)cc1,,13.3 µM (active)
Cc1occc(=O)c1OC(=O)C(C)C,1.3% (inactive),
OCCN1CCNCC1,,inactive
COC(=O)/C=C/c1ccccc1,-1.05% (inactive),
c1ccc2n[nH]nc2c1,,inactive
Cc1cc(C(C)(C)C)c(O)c(C(C)(C)C)c1,11.7% [at 42.5 µM] (inactive),
CCCCCCCCCCCCc1ccccc1O,,4.79 µM (active) and 4.33 µM (active)
Cc1ccnc2c1NC(=O)c1cccnc1N2C1CC1,,inactive
Nc1nc(=S)c2[nH]cnc2[nH]1,,inactive
O=C(O)CP(=O)(O)O,0.829% [at 42.5 µM] (inactive),
CC(C)(O)CCC(C)(C)O,-0.424% (inactive),
CCCCC/C=C/CC1CC(=O)OC1=O (stereo not given),-0.448% (inactive),
Cc1ccc(S(=O)(=O)Oc2ccc(N=Nc3ccc(-c4ccc(N=Nc5c(O)ccc6cc(S(=O)(=O)O)cc(S(=O)(=O)O)c56)c(C)c4)cc3C)cc2)cc1,,inactive
[Cl][In]([Cl])[Cl],,inactive
CC(C)(C)c1cc(C(C)(C)C)c(O)c(C(C)(C)C)c1,,12.2 µM (active)

Compound,activation,Potency
CC(C)(c1ccccc1)c1ccc(Nc2ccc(C(C)(C)c3ccccc3)cc2)cc1,,inactive
CCN1CCCC1CNC(=O)c1cc(S(=O)(=O)CC)c(N)cc1OC (stereo not given),0.847% [at 42.5 µM] (inactive),
Cc1cc(Cc2cc(C)cc(C(C)(C)C)c2O)c(O)c(C(C)(C)C)c1,,inactive
Cc1c(O)cccc1C(=O)N[C@@H](CSc1ccccc1)[C@H](O)CN1C[C@H]2CCCC[C@H]2C[C@H]1C(=O)NC(C)(C)C,,inactive
CCOc1ccc2c(c1)C(C)=CC(C)(C)N2,,27.2 µM (active) and 27.3 µM (active)
CC(C)(C)NCC(O)COc1ccccc1OCC1CCCO1 (stereo not given),1.32% [at 42.5 µM] (inactive),
CCCCCC(=O)O[C@]1(C(C)=O)CC[C@H]2[C@@H]3CCC4=CC(=O)CC[C@]4(C)[C@H]3CC[C@@]21C,,inactive
CCN(CC)C(=O)Nc1ccc(OCC(O)CNC(C)(C)C)c(C(C)=O)c1 (stereo not given),0.185% [at 42.5 µM] (inactive),
CCN(CC)c1ccc2c(C)cc(=O)oc2c1,,27.5 µM (active) and 48.6 µM (active)
CC(C)CCOCc1ccccc1,-0.461% (inactive),
CCCOC(=O)c1cc(O)c(O)c(O)c1,,inactive and 19.3 µM (active)
CCOC(=O)C(C)C(C)=O (stereo not given),-1.72% (inactive),
COc1ccc(COC(C)=O)cc1,,inactive
CC(C)(C)c1ccc(O)c(C(C)(C)C)c1,,inactive
CN(C)c1ccc2nc3ccc(=[N+](C)C)cc-3sc2c1,,1.54 µM (active) and 750 nM (active)
COc1cc(C(=S)N2CCOCC2)ccc1O,-3.12% [at 42.5 µM] (inactive),
N[C@@H]1CONC1=O,0.263% [at 42.5 µM] (inactive),
CCCCCCC(O)CCCCCCCCCCC(=O)O (stereo not given),,inactive
Cc1cccc2n[nH]nc12,,inactive
"Cc1c2oc3c(C)ccc(C(=O)N[C@@H]4C(=O)N[C@H](C(C)C)C(=O)N5CCC[C@H]5C(=O)N(C)CC(=O)N(C)[C@@H](C(C)C)C(=O)O[C@@H]4C)c3nc-2c(C(=O)N[C@@H]2C(=O)N[C@H](C(C)C)C(=O)N3CCC[C@H]3C(=O)N(C)CC(=O)N(C)[C@@H](C(C)C)C(=O)O[C@@H]2C)c(N)c1=O (I: T[dV]P[Sar][NMeV] / II: T[dV]P[Sar][NMeV]; ester I:1-I:C, II:1-II:C; linker I:N-II:N via Actinocin(9to1))",,inactive
